Our source for the growth values is PubChem BioAssay (NCI).

Some test systems named below: HCT-15 colon; HT29 colon; SNB-75 CNS; SNB-19 CNS; U251 CNS; PC-3 prostate; SK-MEL-5 melanoma; LOX IMVI melanoma; SK-MEL-28 melanoma; SK-MEL-2 melanoma; EKVX NSCLC; SN12C renal; UO-31 renal; TK-10 renal; ACHN renal; CAKI-1 renal; A498 renal; CCRF-CEM leukemia; MOLT-4 leukemia; UACC-62 melanoma.
Test in all cases: NCI-60 one-dose screen, 48 h (100 = growth as untreated, 0 = no growth, -100 = all killed)
Common to all, as to settings: 10 µM unless noted

Structures are written as SMILES. Compounds without any hit were thinned out: in the full panel of roughly 83,000, 20% have a hit.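 Negative percent growth values reflect cell death: -40 means 40% of the cells present at the start died, and -100 means all died.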 Unmarked numbers belong to inactive results. Calls of active or inactive are those of the source. Rule for the calls: active = growth percent below 10; inactive = the rest.

Consider `Cn1c(=O)c2c(nc(NC3=NS(=O)(=O)c4ccccc43)n2Cc2ccccc2)n(C)c1=O`, for which the growth in the assay on HCT-15 colon is 98.4%; with HT29 colon, 111%; in the assay with SNB-75 CNS it was 93.1%; in the assay with SNB-19 CNS, 96.1%; in the assay on U251 CNS, 104%; in the assay on PC-3 prostate it was 95.4%. The growth is 99.4% with SK-MEL-5 melanoma; 95.6% in the assay on LOX IMVI melanoma; 107% with SK-MEL-28 melanoma; 99.7% in the assay with SK-MEL-2 melanoma; 91.5% in the assay on EKVX NSCLC; 93% with SN12C renal. Besides, the growth in the assay on UO-31 renal was 81.2%; with TK-10 renal it was 143%; in the assay on ACHN renal it was 97.5%; in the assay with CAKI-1 renal it was 83.7%; in the assay on A498 renal, 60.4%; in the assay on CCRF-CEM leukemia it was 104%. The growth in the assay on MOLT-4 leukemia was 106%.

On to `CN(C)c1ccc(/C=C2/C=C(c3ccccc3)OC2=O)cc1`, for which the growth in the assay on HCT-15 colon was 91.7%; in the assay with HT29 colon, 94.7%; in the assay on SNB-75 CNS, 102%; with SNB-19 CNS it was 107%; with U251 CNS, 108%; in the assay with SK-MEL-5 melanoma, 87%. For the same molecule, the growth in the assay with UACC-62 melanoma was 92.6%; with LOX IMVI melanoma, 98.8%; with SK-MEL-28 melanoma, 105%; in the assay with SK-MEL-2 melanoma, 84.6%; in the assay on EKVX NSCLC, 109%; in the assay on SN12C renal it was 107%. Moreover, the growth was 73.7% in the assay on UO-31 renal; 110% in the assay with TK-10 renal; 97.1% in the assay on ACHN renal; 91.3% in the assay on CAKI-1 renal; 95.8% with A498 renal; 52.7% in the assay with CCRF-CEM leukemia.

As to `CCN(CC)CCCC(C)Nc1ccc2cc(OC)ccc2n1` (centres undefined), the growth is 103% in the assay on HCT-15 colon; 106% in the assay on HT29 colon; 89.8% in the assay with SNB-75 CNS; 106% in the assay on SNB-19 CNS; 97.9% in the assay with U251 CNS; 107% in the assay with SK-MEL-5 melanoma. For the same molecule, the growth in the assay with UACC-62 melanoma is 108%; in the assay on LOX IMVI melanoma it was 102%; in the assay on SK-MEL-28 melanoma it was 108%; in the assay with SK-MEL-2 melanoma, 116%; in the assay with EKVX NSCLC, 91.4%; in the assay on SN12C renal, 104%. Besides, the growth was 91.3% in the assay on UO-31 renal; 106% in the assay on TK-10 renal; 107% in the assay with ACHN renal; 101% in the assay on CAKI-1 renal; 84.5% with A498 renal; 107% with CCRF-CEM leukemia. Further, the growth with MOLT-4 leukemia was 116%.

For the molecule `Nc1c(C(=O)O)cc(Cl)cc1[N+](=O)[O-]`, the growth with HCT-15 colon was 104%; in the assay with HT29 colon it was 97.7%; in the assay on SNB-75 CNS, 89.8%; with SNB-19 CNS, 112%; with U251 CNS it was 104%; with SK-MEL-5 melanoma it was 103%. Besides, the growth is 96.4% in the assay with UACC-62 melanoma; 100% with LOX IMVI melanoma; 109% with SK-MEL-28 melanoma; 110% in the assay on SK-MEL-2 melanoma; 103% in the assay with EKVX NSCLC; 93.9% with SN12C renal. For the same molecule, the growth was 79.3% with UO-31 renal; 118% with TK-10 renal; 96.5% in the assay with ACHN renal; 111% in the assay on CAKI-1 renal; 100% in the assay on A498 renal; 78.6% in the assay on CCRF-CEM leukemia. Besides, the growth in the assay with MOLT-4 leukemia is 94.2%.

Consider `COc1ccc(-c2nnc(SCC(=O)Nc3ccc(/C(C)=N\O)cc3)n2-c2ccccc2)cc1OC`, for which the growth in the assay with HCT-15 colon was 98.6%; in the assay with HT29 colon, 91.2%; with SNB-75 CNS, -16.5% (active); in the assay on SNB-19 CNS, 75.8%; in the assay with U251 CNS it was 34.4%; in the assay with SK-MEL-5 melanoma it was 94.6%. In addition, the growth in the assay on UACC-62 melanoma was 82.8%; with LOX IMVI melanoma, 80.1%; with SK-MEL-28 melanoma it was 87.3%; in the assay on SK-MEL-2 melanoma it was 57.6%; in the assay on EKVX NSCLC, 71.1%; in the assay with SN12C renal it was 71.8%. Also, the growth with UO-31 renal was 104%; in the assay on TK-10 renal, 41.1%; in the assay on ACHN renal, 75.5%; with CAKI-1 renal, 87.4%; in the assay with A498 renal it was 91.8%; in the assay on CCRF-CEM leukemia it was 98.5%. In the assay on MOLT-4 leukemia, the growth is 91.7%.

On to `O=C1OCC2=C1C(c1cccc(F)c1)c1cc3c(cc1N2CCO)OCO3` (centres undefined), for which the growth in the assay on HCT-15 colon is 22.1%; with HT29 colon it was 5.77% (active); with SNB-75 CNS, 16.9%; in the assay on SNB-19 CNS, 32.9%; with U251 CNS, 21.7%; in the assay with SK-MEL-5 melanoma, 22.8%. The growth with UACC-62 melanoma is 47.2%; in the assay on LOX IMVI melanoma it was 34.9%; in the assay on SK-MEL-28 melanoma it was 59.5%; in the assay on SK-MEL-2 melanoma it was 26%; in the assay on EKVX NSCLC, 46.1%; with SN12C renal it was 48.3%. For the same molecule, the growth in the assay on UO-31 renal is 36.9%; in the assay with TK-10 renal it was 52.3%; in the assay with ACHN renal, 34.5%; with CAKI-1 renal it was 23.8%; with A498 renal, 3.08% (active); in the assay on CCRF-CEM leukemia, 7.3% (active).

In the case of `CC(C)[C@@]12C[C@@H](OC(=O)COC(=O)c3ccccc3)[C@@](C)(O1)[C@@H]1CC[C@@H](C)[C@H]1[C@@H]2OC(=O)/C=C/c1ccccc1`, the growth is 92.5% in the assay with HCT-15 colon; 89.9% with HT29 colon; 72.6% in the assay with SNB-75 CNS; 84.5% in the assay on SNB-19 CNS; 84% with U251 CNS; 74.2% with PC-3 prostate. The growth in the assay with SK-MEL-5 melanoma was 90.7%; in the assay with LOX IMVI melanoma it was 89.1%; with SK-MEL-28 melanoma it was 107%; with EKVX NSCLC, 81.8%; with SN12C renal it was 31%; in the assay with UO-31 renal, -78.1% (active). Further, the growth in the assay with TK-10 renal is 88.9%; with ACHN renal it was -13.4% (active); in the assay with CAKI-1 renal, 5.14% (active); with A498 renal it was -76.6% (active); in the assay on CCRF-CEM leukemia it was 87%; in the assay with MOLT-4 leukemia, 80.8%.

For `O=C1NC(=O)c2c1c1c3ccccc3[nH]c1c1oc3ccc(F)cc3c21`, the growth with HCT-15 colon was 55.1%; with HT29 colon, 81.9%; in the assay with SNB-75 CNS, 41.3%; with SNB-19 CNS it was 89.4%; in the assay with U251 CNS, 83.4%; in the assay with SK-MEL-5 melanoma, 53%. The growth in the assay on UACC-62 melanoma was 46.1%; in the assay with LOX IMVI melanoma, 66%; in the assay with SK-MEL-28 melanoma it was 90.6%; in the assay on SK-MEL-2 melanoma, 89.4%; with EKVX NSCLC it was 56.4%; in the assay on SN12C renal, 74.6%. Also, the growth is 25% with UO-31 renal; 70.6% in the assay with TK-10 renal; 43.2% in the assay with ACHN renal; 41.2% in the assay with CAKI-1 renal; -6.99% (active) with A498 renal; 73.6% with CCRF-CEM leukemia. In the assay with MOLT-4 leukemia, the growth is 76.2%.
